These results are taken from the supplement of paper PMC6555819.

Experiment in all cases: PBM binding z-score (relative to random genomic background probes); higher = stronger binding; sequences stand for … in GC…GCGATTGACAGCGTAGAATGAAGG
Assay [1] deals with FXR:RXRa (NR concentration 270 nM, RXRa partner concentration 90 nM). An outline of the steps: (§1)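 For binding z-scores, the reference was random background probes on custom Agilent 4×180K protein-binding microarrays. These arrays were incubated 1 h with ligand-free nuclear receptor dimers in PBS pH 7.4, 2% milk, 0.02% Triton X-100, 1 mM DTT, 0.2 mg/mL BSA and 0.4 mg/ml salmon testes DNA. Fluorescence was scanned after antibody detection of each partner (one per run) and regression-normalized.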

In assay [2] the test system is LXRa:RXRa (NR concentration 270 nM, RXRa partner concentration 90 nM). An outline of the steps:
as §1

For assay [3], the system named is LXRa homodimer (NR concentration 270 nM). An outline of the steps: as §1
Assay [4] relates to LXRb:RXRa (NR concentration 270 nM, RXRa partner concentration 90 nM). An outline of the steps:
as §1

The test system of assay [5] is LXRb homodimer (NR concentration 270 nM). The essentials: as §1
Assay [6] relates to PPARa:RXRa (NR concentration 270 nM, RXRa partner concentration 90 nM). The essentials:
as §1

The subject of assay [7] is PPARg:RXRa (NR concentration 180 nM, RXRa partner concentration 90 nM). An outline of the steps:
as §1

The test system of assay [8] is PPARg:RXRa 270nM:90nM, anti-RXR (NR concentration 270 nM, RXRa partner concentration 90 nM). The essentials:
as §1

The test system of assay [9] is PPARg:RXRa 30nM:10nM, anti-RXR (NR concentration 30 nM, RXRa partner concentration 10 nM). An outline of the steps:
as §1

Assay [10] relates to PPARg:RXRa 90nM:30nM, anti-RXR (NR concentration 90 nM, RXRa partner concentration 30 nM). An outline of the steps: as §1
The subject of assay [11] is PPARg:RXRa DBDmut IVT, anti-RXR (DBD mutation: RXRa K156A/R161A, NR concentration 270 nM, RXRa partner concentration 90 nM). An outline of the steps: as §1
Assay [12] has as its system PPARg:RXRa IVT, anti-PPARg (NR concentration 270 nM, RXRa partner concentration 90 nM). The essentials: as §1
For assay [13], the system named is PPARg DBDmut:RXRa IVT, anti-PPARg (DBD mutation: PPARg1 K132A/R137A, NR concentration 270 nM, RXRa partner concentration 90 nM). The essentials: as §1
In assay [14] the test system is PPARg DBDmut IVT, anti-PPARg (DBD mutation: PPARg1 K132A/R137A, NR concentration 270 nM). The essentials:
as §1

Assay [15] deals with PPARg homodimer (NR concentration 180 nM). An outline of the steps:
as §1

Assay [16] concerns PXR:RXRa (NR concentration 270 nM, RXRa partner concentration 90 nM). The essentials:
as §1

Assay [17] has as its system PXR homodimer (NR concentration 270 nM). The essentials:
as §1

Assay [18] deals with RARa:RXR (NR concentration 270 nM, RXRa partner concentration 90 nM). The essentials: as §1
For assay [19], the system named is RARa homodimer (NR concentration 270 nM). The essentials: as §1
Assay [20] concerns RARb:RXRa (NR concentration 270 nM, RXRa partner concentration 90 nM). An outline of the steps: as §1

For TAGCCTAGGTCATGGGCCAGTAGACCACGCGAAC, the PBM binding z-score was 4.96 in assay [1]; 3.57 in assay [2]; 0.0345 in [3]; 2.2 in assay [4]; -0.335 in assay [5]; 4.38 in assay [6]. Besides, the PBM binding z-score in assay [7] was 4.13; in assay [8] it was 3.94; in assay [9], 1.03; in assay [10], 3.07; in [11], 1.37; in assay [12], 3.63. In addition, the PBM binding z-score in assay [13] is 0.0866; in [14], 0.107; in assay [15], 0.936; in assay [16], 1.5; in assay [17], -0.436; in assay [18], 2.64. Further, the PBM binding z-score in assay [19] is -0.0215; in assay [20], 3.92.

As for AGTATGAGGTTACCAAAGATCAGGGAAACGCTTG, the PBM binding z-score came to 1.85 in assay [1]; 5.92 in assay [2]; 0.237 in assay [3]; 3.08 in assay [4]; 0.134 in [5]; 2.76 in assay [6]. Further, the PBM binding z-score in assay [7] turned out to be 1.79; in assay [8], 1.65; in [9] it was 0.652; in assay [10], 1.11; in [11] it was 1.3; in [12] it was 1.52. Further, the PBM binding z-score was found to be 0.279 in [13]; 0.406 in [14]; 0.714 in assay [15]; 1.62 in [16]; 0.275 in [17]; 2.21 in [18]. Besides, the figures for the PBM binding z-score in assay [19] and in assay [20] were 0.475 and 2.19, respectively.

For the sequence GCTAGGAGGCCATTTGGGTCACTCAATGACGGGC, the PBM binding z-score was 0.677 in assay [1]; 0.0368 in assay [2]; -0.495 in [3]; 0.118 in assay [4]; -0.985 in assay [5]; 1.73 in assay [6]. For the same sequence, the PBM binding z-score is 0.825 in assay [7]; 0.402 in assay [8]; -0.518 in assay [9]; 0.187 in assay [10]; 1.91 in assay [11]; 2.38 in [12]. In addition, the PBM binding z-score in assay [13] was -0.861; in assay [14] it was -0.88; in [15], 0.287; in [16] it was 1.21; in [17], 1.1; in assay [18], 1.04. The PBM binding z-score in [19] is -0.719; in assay [20] it was 1.95.

With GATAGCAGGCCATTTGGGTCACTCAATGACGGGC, the PBM binding z-score in assay [1] is 0.302; in assay [2], -0.115; in [3], -0.247; in [4] it was 0.0936; in assay [5] it was -0.607; in assay [6], 1.73. For the same sequence, the PBM binding z-score is 1.4 in assay [7]; 1.12 in assay [8]; -0.311 in [9]; 0.763 in assay [10]; 3.66 in assay [11]; 3.5 in assay [12]. Besides, the PBM binding z-score in [13] was -0.0916; in assay [14], -0.698; in assay [15] it was -0.0574; in assay [16] it was 0.523; in assay [17], 0.0979; in [18], 0.747. Also, the values for the PBM binding z-score in assay [19] and in [20] were -0.472 and 1.55, respectively.

For TCATATAGGTAGACAGGTGAAAGTCCGTAAGTTA, the PBM binding z-score in assay [1] was 0.952; in assay [2], 1.11; in [3] it was 0.173; in assay [4], 0.898; in assay [5] it was -0.226; in [6] it was 1.32. For the same sequence, the PBM binding z-score in [7] worked out at 0.974; in assay [8], 2.5; in assay [9], 3.79; in [10], 3.27; in assay [11], 3.02; in assay [12], 1.33. Further, the PBM binding z-score is 1.18 in assay [13]; 0.507 in [14]; 1.25 in assay [15]; 0.852 in assay [16]; 0.981 in assay [17]; 0.512 in assay [18]. For the same sequence, the PBM binding z-score in [19] was 1.24; in assay [20], 0.76.

Turning to TCGAGTAGGTTAGTCGGGCCATTCAGCCAACATA, the PBM binding z-score in assay [1] is -0.164; in [2], -0.373; in assay [3], -0.481; in assay [4], -0.437; in assay [5], -1.41; in assay [6], 0.324. Also, the PBM binding z-score in assay [7] was -0.134; in assay [8] it was 0.911; in [9] it was 0.94; in assay [10], 0.798; in assay [11] it was 1.97; in [12], 1.9. In addition, the PBM binding z-score in assay [13] was -0.829; in [14] it was -1.18; in [15], -0.154; in assay [16], -0.339; in assay [17] it was -0.506; in assay [18], -0.314. The PBM binding z-score in [19] was -1; in assay [20], 0.287.

As for CCCGAAAGGTCGGTTGAGGTGAGTATACGGATAA, the PBM binding z-score in [1] was 3.38; in assay [2], 2.22; in assay [3], 0.406; in assay [4], 1.69; in assay [5], 0.134; in [6], 2.76. In addition, the PBM binding z-score in assay [7] amounted to 0.61; in [8] it was 1.12; in [9] it was 0.00163; in assay [10], 0.671; in [11], 0.203; in assay [12] it was 0.845. Also, the PBM binding z-score in assay [13] was -0.316; in assay [14], -0.0998; in assay [15], 1.28; in assay [16] it was 3.49; in [17] it was 0.481; in assay [18], 2.51. Further, the PBM binding z-score worked out at 0.922 in [19] and 3.33 in assay [20].
